# Of roughly 8,800 targets only a part is listed; those with a hit were picked by preference. About 0.5% of all pairs of compound and target were hits. Unmarked numbers belong to inactive results.
# Compound: C[C@H](C1=CC=C(C=C1)C(=O)NC2=C3C=CNC3=NC=C2)N
# Assay: log2 fold change, soluble protein after heating vs DMSO (PISA); higher = thermal stabilisation; K562 lysate, 10 uM; active = over 0.2 and 3.5 SD of the protein, either way, in both replicates (recomputed)
# In short: (§1)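 Pellets of K562 cells were dounce-homogenised in PBS pH 7.4 with 1 mM MgCl2, and the crude extract was held at 1 mg/mL protein for a 30 min treatment with 10 μM compound. Aliquots were heated for 3 min over 48°C-58°C and pooled before NP-40 was added to 0.5% at 4°C. The supernatant from 21,000xg for 90 min was quantified by TMTpro 16plex LC-MS/MS with channel sums equalised. Values are reported from duplicates as log-two fold change in thermal stability relative to solvent controls.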
# UniProt P51825, sequence (P51825 whole entry, looked up): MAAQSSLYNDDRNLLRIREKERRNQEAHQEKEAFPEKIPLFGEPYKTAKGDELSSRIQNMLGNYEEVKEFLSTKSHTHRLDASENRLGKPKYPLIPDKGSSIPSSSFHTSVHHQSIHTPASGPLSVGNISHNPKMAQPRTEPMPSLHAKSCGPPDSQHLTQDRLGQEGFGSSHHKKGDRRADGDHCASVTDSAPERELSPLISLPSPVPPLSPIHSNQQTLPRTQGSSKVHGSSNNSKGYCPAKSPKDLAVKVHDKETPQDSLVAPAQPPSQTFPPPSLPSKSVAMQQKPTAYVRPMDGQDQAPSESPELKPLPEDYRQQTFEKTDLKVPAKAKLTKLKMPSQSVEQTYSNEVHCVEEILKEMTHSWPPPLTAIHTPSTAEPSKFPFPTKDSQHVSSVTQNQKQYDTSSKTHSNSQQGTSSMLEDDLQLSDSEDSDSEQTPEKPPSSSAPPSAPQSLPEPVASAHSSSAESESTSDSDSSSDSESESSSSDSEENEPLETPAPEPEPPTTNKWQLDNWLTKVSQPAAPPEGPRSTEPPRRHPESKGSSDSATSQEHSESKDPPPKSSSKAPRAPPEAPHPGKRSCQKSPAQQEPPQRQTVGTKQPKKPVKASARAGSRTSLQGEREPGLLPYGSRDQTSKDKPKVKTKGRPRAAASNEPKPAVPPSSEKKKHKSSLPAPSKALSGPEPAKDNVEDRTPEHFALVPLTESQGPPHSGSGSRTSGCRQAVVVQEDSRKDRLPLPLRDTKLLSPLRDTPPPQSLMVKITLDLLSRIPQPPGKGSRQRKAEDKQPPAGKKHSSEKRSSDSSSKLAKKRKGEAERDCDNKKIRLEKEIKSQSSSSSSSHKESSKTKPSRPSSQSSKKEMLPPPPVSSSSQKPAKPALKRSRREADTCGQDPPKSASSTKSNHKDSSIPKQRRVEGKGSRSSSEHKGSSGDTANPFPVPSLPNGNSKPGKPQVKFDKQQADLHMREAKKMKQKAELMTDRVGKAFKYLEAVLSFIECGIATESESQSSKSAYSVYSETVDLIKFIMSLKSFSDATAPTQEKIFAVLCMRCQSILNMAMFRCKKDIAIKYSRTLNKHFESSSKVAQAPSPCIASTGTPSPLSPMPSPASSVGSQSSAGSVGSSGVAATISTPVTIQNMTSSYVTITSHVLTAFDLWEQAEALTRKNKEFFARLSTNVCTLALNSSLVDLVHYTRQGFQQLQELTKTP
# UniProt Q8N6T3, sequence (Q8N6T3 whole entry, looked up): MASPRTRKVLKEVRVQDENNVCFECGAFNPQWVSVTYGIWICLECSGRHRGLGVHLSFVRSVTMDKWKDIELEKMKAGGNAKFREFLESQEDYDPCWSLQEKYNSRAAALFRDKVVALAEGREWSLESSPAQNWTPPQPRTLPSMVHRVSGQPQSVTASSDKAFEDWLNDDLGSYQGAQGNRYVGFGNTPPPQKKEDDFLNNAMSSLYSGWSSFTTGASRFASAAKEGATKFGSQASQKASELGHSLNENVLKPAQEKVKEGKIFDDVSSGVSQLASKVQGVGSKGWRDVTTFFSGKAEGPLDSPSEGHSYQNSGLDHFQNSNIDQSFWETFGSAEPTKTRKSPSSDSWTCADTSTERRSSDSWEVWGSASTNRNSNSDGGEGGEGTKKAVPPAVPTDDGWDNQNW
# UniProt Q2VPB7, sequence (Q2VPB7 whole entry, looked up): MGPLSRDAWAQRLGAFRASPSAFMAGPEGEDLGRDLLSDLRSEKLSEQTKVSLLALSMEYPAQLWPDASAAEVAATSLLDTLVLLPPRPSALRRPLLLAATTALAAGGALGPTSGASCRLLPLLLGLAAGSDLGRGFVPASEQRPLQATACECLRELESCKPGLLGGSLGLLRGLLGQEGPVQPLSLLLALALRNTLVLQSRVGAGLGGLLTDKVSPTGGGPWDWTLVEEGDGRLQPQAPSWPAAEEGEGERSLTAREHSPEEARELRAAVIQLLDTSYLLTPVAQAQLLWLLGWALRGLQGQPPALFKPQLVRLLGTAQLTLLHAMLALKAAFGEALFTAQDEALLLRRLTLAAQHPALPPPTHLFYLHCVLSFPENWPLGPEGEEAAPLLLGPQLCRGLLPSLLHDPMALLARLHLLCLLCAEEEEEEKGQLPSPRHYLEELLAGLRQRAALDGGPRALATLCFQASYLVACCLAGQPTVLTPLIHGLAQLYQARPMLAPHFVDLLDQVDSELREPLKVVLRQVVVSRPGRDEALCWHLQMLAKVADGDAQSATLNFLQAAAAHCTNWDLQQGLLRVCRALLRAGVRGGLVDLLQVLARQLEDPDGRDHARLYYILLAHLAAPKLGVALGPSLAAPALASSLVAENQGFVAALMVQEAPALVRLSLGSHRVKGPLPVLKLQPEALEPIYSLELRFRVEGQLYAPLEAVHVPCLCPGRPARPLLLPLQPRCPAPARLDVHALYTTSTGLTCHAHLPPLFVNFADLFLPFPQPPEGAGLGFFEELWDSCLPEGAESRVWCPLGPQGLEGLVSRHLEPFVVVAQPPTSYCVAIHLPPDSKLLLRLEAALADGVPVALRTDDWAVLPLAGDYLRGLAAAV
# UniProt Q9ULX6, sequence (Q9ULX6 whole entry, looked up): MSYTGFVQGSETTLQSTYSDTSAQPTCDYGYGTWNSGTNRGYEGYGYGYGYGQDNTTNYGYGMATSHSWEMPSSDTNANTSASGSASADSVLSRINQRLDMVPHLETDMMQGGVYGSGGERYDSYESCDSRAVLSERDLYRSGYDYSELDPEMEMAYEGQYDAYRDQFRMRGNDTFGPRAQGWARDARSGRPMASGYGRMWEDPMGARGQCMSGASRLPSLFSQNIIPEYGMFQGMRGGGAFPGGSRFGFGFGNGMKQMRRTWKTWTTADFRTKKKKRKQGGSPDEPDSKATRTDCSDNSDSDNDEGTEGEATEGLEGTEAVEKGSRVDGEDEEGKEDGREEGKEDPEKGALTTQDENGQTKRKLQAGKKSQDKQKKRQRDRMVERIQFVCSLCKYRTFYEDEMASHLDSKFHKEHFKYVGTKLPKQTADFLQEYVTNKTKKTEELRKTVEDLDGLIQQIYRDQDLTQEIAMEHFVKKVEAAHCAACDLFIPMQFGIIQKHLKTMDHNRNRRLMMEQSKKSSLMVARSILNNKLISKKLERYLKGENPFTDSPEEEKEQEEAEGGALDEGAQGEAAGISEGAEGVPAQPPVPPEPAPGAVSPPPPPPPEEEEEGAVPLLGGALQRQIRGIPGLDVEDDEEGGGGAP
# UniProt O43823, sequence (O43823 whole entry, looked up): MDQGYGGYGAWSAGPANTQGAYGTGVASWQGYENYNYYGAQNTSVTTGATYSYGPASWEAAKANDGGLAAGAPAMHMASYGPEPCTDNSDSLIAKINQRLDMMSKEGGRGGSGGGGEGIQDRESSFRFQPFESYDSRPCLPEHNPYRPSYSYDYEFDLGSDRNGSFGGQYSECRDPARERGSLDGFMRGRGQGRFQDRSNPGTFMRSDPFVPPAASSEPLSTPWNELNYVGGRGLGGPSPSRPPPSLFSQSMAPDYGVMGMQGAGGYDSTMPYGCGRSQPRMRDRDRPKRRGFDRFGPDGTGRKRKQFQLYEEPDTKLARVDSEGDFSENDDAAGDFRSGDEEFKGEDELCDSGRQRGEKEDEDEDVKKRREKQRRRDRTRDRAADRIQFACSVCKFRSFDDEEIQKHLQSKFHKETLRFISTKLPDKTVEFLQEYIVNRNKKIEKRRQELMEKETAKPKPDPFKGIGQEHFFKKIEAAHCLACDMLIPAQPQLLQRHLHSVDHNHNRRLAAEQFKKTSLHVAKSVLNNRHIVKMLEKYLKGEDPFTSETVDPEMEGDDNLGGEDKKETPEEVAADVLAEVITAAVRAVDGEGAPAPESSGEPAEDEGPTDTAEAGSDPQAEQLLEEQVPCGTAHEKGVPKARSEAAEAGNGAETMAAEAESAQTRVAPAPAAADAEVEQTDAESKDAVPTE
# UniProt P39687, sequence (P39687 whole entry, looked up): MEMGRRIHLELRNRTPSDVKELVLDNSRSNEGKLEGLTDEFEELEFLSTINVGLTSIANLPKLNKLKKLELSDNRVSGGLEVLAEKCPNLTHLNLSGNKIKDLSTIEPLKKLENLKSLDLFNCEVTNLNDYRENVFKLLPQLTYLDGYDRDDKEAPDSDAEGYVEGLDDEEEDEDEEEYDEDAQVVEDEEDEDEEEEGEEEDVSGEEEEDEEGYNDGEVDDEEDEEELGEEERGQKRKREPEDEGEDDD
# UniProt Q9Y303, sequence (Q9Y303 whole entry, looked up): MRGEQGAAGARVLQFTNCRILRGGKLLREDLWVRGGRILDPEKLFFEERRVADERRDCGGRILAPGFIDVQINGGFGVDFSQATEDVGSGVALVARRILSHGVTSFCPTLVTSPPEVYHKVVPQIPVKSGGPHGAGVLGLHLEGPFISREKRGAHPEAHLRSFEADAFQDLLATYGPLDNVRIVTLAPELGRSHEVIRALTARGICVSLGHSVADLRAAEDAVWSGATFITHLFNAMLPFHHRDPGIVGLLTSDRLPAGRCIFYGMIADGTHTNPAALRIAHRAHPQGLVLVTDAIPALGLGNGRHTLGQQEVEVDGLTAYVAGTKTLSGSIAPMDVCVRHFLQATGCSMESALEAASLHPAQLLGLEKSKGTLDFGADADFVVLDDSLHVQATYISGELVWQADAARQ
# UniProt P31751, sequence (P31751 whole entry, looked up): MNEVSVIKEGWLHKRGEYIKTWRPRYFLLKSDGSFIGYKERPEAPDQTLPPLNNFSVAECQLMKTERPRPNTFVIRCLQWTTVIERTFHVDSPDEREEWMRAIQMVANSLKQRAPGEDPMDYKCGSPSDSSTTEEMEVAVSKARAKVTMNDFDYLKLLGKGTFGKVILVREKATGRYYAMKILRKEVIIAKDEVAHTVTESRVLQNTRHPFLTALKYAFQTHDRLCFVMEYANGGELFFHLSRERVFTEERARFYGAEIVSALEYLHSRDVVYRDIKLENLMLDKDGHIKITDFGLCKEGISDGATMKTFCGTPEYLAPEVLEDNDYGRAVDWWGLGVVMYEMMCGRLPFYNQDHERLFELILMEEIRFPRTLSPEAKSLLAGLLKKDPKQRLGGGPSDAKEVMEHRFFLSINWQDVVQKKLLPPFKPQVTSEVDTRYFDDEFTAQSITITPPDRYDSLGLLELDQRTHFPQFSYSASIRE
row,Target,log2 fold change
1,ARHGAP25 isoform 4 (UniProt P42331),-0.011
2,ARAF (UniProt P10398),-0.045
3,ANP32A (UniProt P39687),-0.063
4,ALDH5A1 isoform 2 (UniProt P51649),0
5,ANP32E (UniProt Q9BTT0),-0.017
6,AKAP8L (UniProt Q9ULX6),-0.05
7,ABHD13 (UniProt Q7L211),-0.593 (active)
8,ANXA11 (UniProt P50995),-0.044
9,ADD1 isoform 3 (UniProt P35611),-0.011
10,AK2 (UniProt P54819),0.076
11,AKAP8 (UniProt O43823),0.035
12,ARFGAP1 (UniProt Q8N6T3),-0.077
13,ANAPC7 (UniProt Q9UJX3),-0.009
14,ALDH6A1 (UniProt Q02252),-0.032
15,ANKRD27 (UniProt Q96NW4),-0.03
16,ALG13 (UniProt Q9NP73),-0.075
17,ASB6 (UniProt Q9NWX5),0.093
18,ACAT1 (UniProt P24752),-0.018

row,Target,log2 fold change
1,ANKRD54 (UniProt Q6NXT1),0.01
2,AKT2 (UniProt P31751),-0.007
3,AP5B1 (UniProt Q2VPB7),0.034
4,ANXA1 (UniProt P04083),-0.013
5,ARHGAP21 (UniProt Q5T5U3),0.071
6,ACYP1 (UniProt P07311),0.236 (active)
7,AKAP11 (UniProt Q9UKA4),-0.02
8,ALDH2 (UniProt P05091),-0.012
9,ARHGAP6 (UniProt O43182),0.106
10,ACSL1 (UniProt P33121),0.021
11,ARMC6 (UniProt Q6NXE6),0.012
12,AFF1 isoform 2 (UniProt P51825),-0.396 (active)
13,ANKRD30A (UniProt Q9BXX3),-0.155
14,AMDHD2 isoform 3 (UniProt Q9Y303),0.006
15,ANXA5 (UniProt P08758),0.059
16,ACTG1 (UniProt I3L4N8),-0.039
17,ARL15 (UniProt Q9NXU5),0.682 (active)

# Compound: C[C@H](Nc1ncnc2nc[nH]c12)c1cc2cccc(Cl)c2c(=O)n1-c1ccccc1 [duvelisib]
# Assay: as above
# In short: as §1
row,Target,log2 fold change
1,ARHGAP25 isoform 4 (UniProt P42331),0.008
2,ARAF (UniProt P10398),-0.025
3,ANP32A (UniProt P39687),-0.003
4,ALDH5A1 isoform 2 (UniProt P51649),-0.056
5,ANP32E (UniProt Q9BTT0),0.015
6,AKAP8L (UniProt Q9ULX6),0.038
7,ABHD13 (UniProt Q7L211),0
8,ANXA11 (UniProt P50995),-0.022
9,ADD1 isoform 3 (UniProt P35611),0.014
10,AK2 (UniProt P54819),-0.031
11,AKAP8 (UniProt O43823),0.022
12,ARFGAP1 (UniProt Q8N6T3),-0.054
13,ANAPC7 (UniProt Q9UJX3),-0.018
14,ALDH6A1 (UniProt Q02252),0.073
15,ANKRD27 (UniProt Q96NW4),-0.025
16,ALG13 (UniProt Q9NP73),0
17,ASB6 (UniProt Q9NWX5),0.008
18,ACAT1 (UniProt P24752),-0.016

row,Target,log2 fold change
1,ANKRD54 (UniProt Q6NXT1),0.008
2,AKT2 (UniProt P31751),-0.005
3,AP5B1 (UniProt Q2VPB7),-0.012
4,ANXA1 (UniProt P04083),0.016
5,ARHGAP21 (UniProt Q5T5U3),-0.007
6,ACYP1 (UniProt P07311),0.005
7,AKAP11 (UniProt Q9UKA4),0.015
8,ALDH2 (UniProt P05091),-0.03
9,ARHGAP6 (UniProt O43182),0.001
10,ACSL1 (UniProt P33121),0.043
11,ARMC6 (UniProt Q6NXE6),-0.027
12,AFF1 isoform 2 (UniProt P51825),0.067
13,ANKRD30A (UniProt Q9BXX3),-0.038
14,AMDHD2 isoform 3 (UniProt Q9Y303),-0.043
15,ANXA5 (UniProt P08758),-0.028
16,ACTG1 (UniProt I3L4N8),0.13
17,ARL15 (UniProt Q9NXU5),-0.004
